hcDAF-12 act – H. contortus DAF-12 activation, primary screen | HEK293 hcDAF-12 lit1-tk-luc reporter, luminescence; 0% DMSO, 100% Δ7-dafachronic acid | activation, % at 6.8 µM | 1.4% of 370,000 active;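 active = activation above the mean of all tested compounds plus 3 SD, cut at about 5.5% in these data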
Wee1 degr inh – human Wee1 degradation inhibition, primary screen; P30291; HeLa Luc-Wee1K328M stability, luciferase luminescence; 100% = proteasome inhibitor MG132 effect; reporter increase, % at 5 µM; 1.2% of 220,000 active;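 active = activation above the mean of all tested compounds plus 3 SD, set per screening run, cut at about 8.8% in these data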;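 note: cells exposed to compound for 20 h before luminescence read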
ssDAF12 agonist – activators of S. stercoralis DAF-12 nuclear receptor; HEK293 ssDAF-12/GRIP1 lit1-tk-luc reporter, luminescence; % of 3 µM dafachronic acid response; activation, % at 6.8 µM; 1% of 370,000 active; AID 652126;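 active = activation above the mean over all tested compounds plus 3 SD, cut at about 0.9% in these data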
DAX1 inh-1 – blocks DAX1 repression of SF-1 activated StAR promoter; inhibition, % at 6.8 µM; 1.1% of 370,000 active; HEK293T StAR-luciferase reporter, SF-1/DAX-1 repression relief;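 active = inhibition above the mean over all tested compounds plus 3 SD, cut at about 3.6% in these data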;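 note: higher inhibition means more luminescence from relief of DAX-1 repression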
DAX1 inh-2 – NR0B1 (DAX1) inhibition; P51843; HEK293 Gal4-DAX1 luciferase reporter, luminescence; inhibition, % at 6.75 µM; 0.99% of 340,000 active; AID 504766;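 active = inhibition above the mean over all tested compounds plus 3 SD, cut at about 4.2% in these data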;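 note: inhibition shows as a rise in luminescence from relieved DAX1 repression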
Target sequence (P51843 207-470 limits assumed): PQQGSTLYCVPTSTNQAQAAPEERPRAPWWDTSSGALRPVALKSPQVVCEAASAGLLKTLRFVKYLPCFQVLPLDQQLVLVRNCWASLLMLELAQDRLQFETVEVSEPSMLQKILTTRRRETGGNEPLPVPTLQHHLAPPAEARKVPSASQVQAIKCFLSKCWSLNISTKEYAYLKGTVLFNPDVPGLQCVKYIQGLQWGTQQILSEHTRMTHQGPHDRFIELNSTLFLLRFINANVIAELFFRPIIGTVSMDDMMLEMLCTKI
hgDAF-12 ag – hgDAF-12 agonism, primary luciferase screen | activation, % at 6.8 µM | 1.8% of 370,000 active | HEK293 GAL4-hgDAF12 UAS-luciferase reporter, agonist luminescence; normalized to butyrate control | AID 687014;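 active = activation above a cutoff set at the mean of all screened compounds plus 3 SD, cut at about 10% in these data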
DAX1 inh confirm – confirmation of human DAX1 (NR0B1) inhibitors; shares compounds with DAX1 inh-1; HEK293T StAR-promoter luciferase reporter, SF-1/DAX-1 repression; inhibition, % at 6.8 µM; 87% of 2,400 active;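 active = inhibition above the average of every tested compound plus 3 SD, cut at about 3.8% in these data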;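 note: active compounds raise luminescence by relieving repression of the StAR reporter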
SF1 mutant ctr – counter-screen for DAX1 inhibitors: nonselective inhibitors with SF-1 AF2 mutant; shares compounds with DAX1 inh-1; HEK293 StAR-luciferase, luminescence; inhibition, % at 6.8 µM; 78% of 2,400 active; AID 652136;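 active = inhibition above the mean of all tested compounds plus 3 SD, cut at about 3% in these data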
Hits are given with their value; – = inactive; · = no result given. Most compounds without a hit are left out; they make up all but 4.6% or so of the library.

SMILES	hcDAF-12 act	Wee1 degr inh	ssDAF12 agonist	DAX1 inh-1	DAX1 inh-2	hgDAF-12 ag	DAX1 inh confirm	SF1 mutant ctr
CCN(c1ccccc1C)S(=O)(=O)c1nnc(NC(=O)c2ccco2)s1	–	·	–	4.8	–	–	–	–
O=C(O)c1ccccc1C(=O)Nc1cccc([N+](=O)[O-])c1	–	–	–	–	–	–	·	·
O=C(c1ccc(F)cc1Cl)N(Cc1ccco1)C1CCS(=O)(=O)C1 (configuration not stated)	–	·	–	–	–	–	·	·
CCCn1nnc2c(=O)oc3ccccc3c21	–	–	–	–	–	–	·	·
O=C(Nc1ccccc1Cl)NC1CCCCCCC1	–	·	–	5.2	–	–	3.8	–
O=C(Nc1nc2ccc(F)cc2s1)C1=COCCO1	–	·	–	7.5	–	–	7.6	3.1
CCOC(=O)c1[nH]c(C)c(C(=O)OCC(=O)N(Cc2ccccc2)C(C)C)c1C	–	·	–	–	–	–	·	·
COc1cccc(-c2nc3ccc(C(=O)N4CCCC(O)C4)cc3o2)c1 (configuration not stated)	–	·	–	5.3	–	–	7.4	7.4
Cc1ccc2nc(SCC(=O)c3ccccc3)nc(=O)n2c1	–	·	–	8.3	–	12	9.2	5.3
O=C(NNC(=S)Nc1ccccc1)c1cccnc1	–	·	–	5.1	–	–	3.6	5.6
O=C(O)CCCNC(=O)CCn1nnc2ccccc2c1=O	–	–	–	–	–	–	·	·
C[C@@H]1CN([C@H](C)CO)C(=O)CCCn2cc(nn2)CO[C@H]1CN(C)C(=O)c1ccncc1	–	·	–	–	·	–	·	·
O=C(Nc1ccncc1)C1COc2ccccc2O1 (configuration not stated)	–	–	–	–	–	–	·	·
CCOC(=O)C1(C)CCCN(C(=O)C(c2ccccc2)c2ccccc2)C1 (configuration not stated)	–	·	–	–	·	–	·	·
O=C(CSc1ccc(Cl)cc1)OCC(=O)N1CCN(c2ccccc2)CC1	–	·	–	–	–	–	·	·
CC(=O)Nc1ccc(C(C)=NNC(=O)C2CCCC2)cc1	–	·	–	4.6	·	–	–	–
CC(C)(C)c1ccc(C(=O)OCC(=O)N2CCC(c3ccccc3)=N2)cc1	–	·	–	–	–	–	·	·
CCN(CC(=O)Nc1ccc2c(c1)OCCO2)C(=O)c1ccc(Cl)cc1Cl	–	·	–	6.0	–	11	7.5	5.9
O=C(Nc1ccc(Br)cc1)N1CCc2ccccc2C1	–	·	–	5.3	–	–	5.5	3.0
O=C(O)c1cc(N/N=C/c2ccc3c(c2)OCO3)ccc1Cl	6.0	–	–	6.7	–	–	6.3	3.1
CC(C)=C[C@H]1C[C@H](C)[C@H]2CC[C@H](C)c3c(O)c(O[C@H]4OC[C@H](O)[C@@H](O)[C@@H]4O)c(C)c1c32	–	·	–	–	·	–	·	·
CCOC(=O)CSC1=C(C#N)C(c2ccc(C)o2)CC(=O)N1 (configuration not stated)	–	–	–	5.6	–	–	17	–
CCc1ccc(NC(=S)N2CCCC2)cc1	6.0	·	–	5.3	–	12	8.6	3.9
COc1ccc(CN(C)C(=O)[C@H]2O[C@@H](n3ccc(=O)[nH]c3=O)[C@H](O)[C@@H]2O)cc1OC	–	·	–	4.7	·	–	–	–
COc1ccc(NC(=O)c2cc(C3CCCCN3S(=O)(=O)c3c(C)noc3C)on2)c(C)c1 (configuration not stated)	–	·	–	–	·	–	·	·
O=C(OCCn1c(=S)sc2ccccc21)c1ccccc1	–	·	–	6.7	–	–	9.1	7.1
